Consider 26 compounds from PubChem BioAssay AID1850 (Southern Research Specialized Biocontainment Screening …, 2009).

Values joined by “and” are separate entries in the source; they are usually repeats but may differ in a detail not shown here. Equal values may be shown once. About 1,000 (0.32%) of roughly 310,000 compounds were called active. Not all results are given here. Measured potencies and affinities stand elsewhere. Values without a mark were called inactive. No rule for the calls is given here.

A short description of this assay: Inhibition of PhoP regulon, Salmonella typhi GFP reporter cells, confirmation, 4 h (AID 1850).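 Also: 0% = induced wells with vehicle and 100% = uninduced wells.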 The following applies: Salmonella Typhi PhoP-promoter GFP reporter, fluorescence, at 50 µM, hits give high values.
As to `Cc1c(C(=O)N2CCC(N3CCSCC3)CC2)oc2c(F)cccc12`, the inhibition is -3.19%.

For `Cc1cc(NC(=O)NCC(F)(F)F)no1`, the inhibition was -7.59%.

In the case of `CCN(CC)C(=O)c1sc2nc(N3CCOCC3)c3c(c2c1N)CCCC3`, the inhibition is 3.42%.

`O=C(Nc1ccccc1Cl)NC1(C(=O)NCc2ccncc2)CCCCC1`: the inhibition was 9.06%.

Turning to `CC(C)Cn1c(SCc2nc3ccccc3c(=O)[nH]2)nc2ccccc2c1=O`, the inhibition was -7.91%.

Regarding `Cc1sc(NC(=O)C2=COCCO2)nc1-c1ccc(F)cc1`, the inhibition is -5.87%.

In the case of `O=C1CSC(c2ccc3c(c2)OCO3)N1c1ccc(Oc2ccccc2)cc1` (stereo unspecified), the inhibition was 7.07%.

With `c1ccc(CSc2ccc(-c3ccco3)nn2)cc1`, the inhibition is 9.52%.

As to `Fc1ccc(CSc2ccc(-c3ccco3)nn2)cc1`, the inhibition is 6.93%.

Regarding `C[C@]12CCC(=O)C=C1CC[C@@H]1C2CC[C@]2(C)C(=O)CCC12` (stereo partly specified), the inhibition is -12.1%.

Consider `O=[N+]([O-])c1ccc(N/N=C/c2ccccc2)c(F)c1`, for which the inhibition is -8.42%.

As for `O=C(CCc1nnc(Cc2ccc(-c3ccccc3)cc2)o1)NCCc1cccnc1`, the inhibition was -5.62%.

Turning to `O=C(Oc1ccc(Cl)c2cccnc12)c1ccco1`, the inhibition was -5.73%.

As for `O=C(Oc1ccc(Cl)c2cccnc12)c1cccc([N+](=O)[O-])c1`, the inhibition is -4.89%.

Take `O=C(Oc1cccc2cccnc12)c1cccc([N+](=O)[O-])c1`: the inhibition was 1.2%.

As for `O=C(Oc1c(Cl)cc(Cl)c2cccnc12)c1cccs1`, the inhibition is 13.7%.

With `O=C(Nc1cccc(Cl)c1)c1ccc(=O)[nH]n1`, the inhibition was 12.7%.

`CC1CCC(NC(=O)c2nn(C)c3c2CS(=O)(=O)c2ccccc2-3)CC1` (stereo unspecified): the inhibition was 5.03%.

Take `COc1cccc(C(=O)NNC(=O)Cc2ccc(Cl)cc2)c1`: the inhibition is -3.92%.

For the compound `CSCCC(N=C(NS(=O)(=O)c1ccc(C)cc1)c1ccccc1)C(=O)O` (stereo unspecified), the inhibition was -3.75%.

Regarding `CCC(C)(C)NC(=O)CN(C(=O)c1snc(C(N)=O)c1N)c1ccc2nc(C)sc2c1`, the inhibition was -5.66%.

For `O=C(CCN1C(=O)C2C3C=CC(C3)C2C1=O)N1CCN(c2ccccc2F)CC1` (stereo unspecified), the inhibition was 18.6%.

For the compound `COC(=O)CSc1nc2nc(-c3cccs3)cc(C(F)(F)F)c2c(=O)[nH]1`, the inhibition is -1.37%.

In the case of `CCOC(=O)c1cc2c(cn1)[nH]c1ccccc12`, the inhibition was 9.76% and 5.1%.

Take `CNC(=O)c1cc2c(cn1)[nH]c1ccccc12`: the inhibition is 3.35%.

In the case of `CCOC(=O)CCC(=O)Nc1ccc(S(=O)(=O)Nc2cc(OC)nc(OC)n2)cc1`, the inhibition is -6.86%.

The inhibition is the change of the read-out against control, counted positive when it falls.
